Screens deposited in PubChem by National Center for Advancing Translational Sciences (NCATS).
TDP1 cell CPT: growth inhibition of DT40 Tdp1-/-;hTDP1 cells with camptothecin (screen for TDP1 inhibitors) | chicken DT40 Tdp1-/-;hTDP1 cells + 20 nM CPT, ATP luminescence, 48 h | Potency, µM (doses to about 46.2 µM), for the others: at the highest dose activity change, negative = growth inhibition, actives largely listed as inhibitors | hit rate 12% among 420,000 | AID 686979; note: nearly all actives have a fitted effect of over 55% in size
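Chicken DT40 Tdp1-/- cells stably complemented with human TDP1 were seeded at 400 cells/well in medium containing 20 nM camptothecin, exposed to pin-transferred compounds, and grown at 37 °C for at least 48 hr. Viability was read as ATP luminescence.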
KB-3-1 tox: KB-3-1 parental cell cytotoxicity. Potency, µM (doses to about 46.1 µM), usual class: cytotoxic. hit rate 1.4% among 400,000. KB-3-1 viability, CellTiter-Glo ATP luminescence, 72 h; note: nearly all actives have a fitted effect of over 60% in size
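Parental KB-3-1 viability, qHTS format: 72 h compound exposure, 37 °C; CellTiter-Glo; media-only wells and DMSO plates as controls; concentration-effect fits on corrected data.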
KB-V1 MDR tox: kills drug-selected multidrug resistant KB-V1 cells; Potency, µM (series often up to 46.1 µM), hits mostly cytotoxic; hit rate 3.4% among 400,000; KB-V1 MDR cells viability, CellTiter-Glo, 72 h; note: nearly all actives have a fitted effect of over 60% in size
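In this primary screen, KB-V1 cells overexpressing P-gp are incubated with library compounds (lowest to highest concentration) for 72 h at 37 degrees C before a luminescent ATP viability read.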
HT1080-NT tox: kills 2HG-producing HT-1080-NT fibrosarcoma cells; hit rate 1.6% among 360,000; Potency, µM (highest dose often 46.1 µM), for the others: at the top dose activity, negative = less viability, hits mostly cytotoxic; HT-1080-NT fibrosarcoma viability, CellTiter-Glo ATP luminescence, 48 h; AID 686970;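 note: NT is the 2HG producing partner of a matched IDH1 knockdown line; 0% = DMSO-treated cells and -100% = media-only wells without cells; nearly all actives have a fitted effect of over 55% in size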
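Luminescent CellTiter-Glo readout after 48 hours of compound exposure at 37 degrees C defined viability of HT-1080-NT cells. Activity was normalized to DMSO wells and cell-free media wells; concentration-response curves were fitted and assigned curve classes.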
DT40 TDP1 no CPT: qHTS for Inhibitors of human tyrosyl-DNA phosphodiesterase 1 (TDP1): qHTS in cells in absence of CPT. DT40 Tdp1-/- hTDP1 cells, no CPT, ATP luminescence, 48 h. Potency, µM (titrated, usually from 46.2 µM), for inactives: top-dose activity change, negative = growth inhibition, hits mostly inhibitors. hit rate 15% among 420,000. AID 686978, 2013; note: nearly all actives have a fitted effect of over 55% in size
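Cells were dispensed at 400 per well, compounds added by pin tool, plates incubated ≥48 hr at 37 °C, then CellTiter-Glo added for 30 min at room temperature before luminescence reading. Line: DT40 Tdp1-/- complemented with hTDP1; camptothecin omitted.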
HT1080 IDH1KD tx: toxicity to HT-1080 IDH1 knockdown cells (counter line); HT-1080 IDH1 knockdown viability, ATP luminescence, 48 h; hit rate 2% among 360,000; Potency, µM (doses to about 46.1 µM), for the others: at the highest dose activity, negative = toxicity, most hits filed as cytotoxic;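 note: 0% = DMSO wells and -100% = cell-free medium wells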
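Viability of IDH1-knockdown HT-1080 fibrosarcoma cells was assessed by CellTiter-Glo after 48 h at 37 °C with titrated compound; concentration-effect curves were classified by fit quality and response size.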
Starred values were filed as active, the others as inactive; i = inactive; ? = inconclusive; · = not tested or not shown; ! = a repeat was not active; [ ] = another dose, or the depositor's remark. The list is not random: actives were taken first. Their share in the collection is about 19%. Calls come from the whole dose curve; as a rule, active = well fitted curve in the direction sought with a large enough effect; inconclusive = small, poorly fitted or top-dose-only effect, or another doubt; inactive = no such curve, though single readings can be large; an effect the other way counts as inactive or inconclusive. Unless noted, % is set by controls: 0 for no effect and ±100 for the full control effect; potency is the fitted concentration of half-maximal effect.

SMILES | TDP1 cell CPT | KB-3-1 tox | KB-V1 MDR tox | HT1080-NT tox | DT40 TDP1 no CPT | HT1080 IDH1KD tx
Oc1ccc(N=Cc2ccc(O)c(O)c2)cc1 | ? | ? | ? | -22% | ? | ?
CCCCNC(=O)C[C@@H]1C[C@@]2(C(=O)OC)CCCCC=C2N(Cc2ccccc2)C1=O | ? | i | ? | 19% | ? | 1%
COc1ccc(N2CCN(c3ncnc4c3cnn4-c3ccc(C)c(Cl)c3)CC2)cc1 | -11% | i | ? | · | -12% | ·
CN1c2ccccc2C(O)=C(C(=S)Nc2ccc(Cl)cc2)S1(=O)=O | 16µM* | i | i | ? | 21µM* | ?
COC(=O)c1ccccc1NC(=O)Cn1c(=O)n(Cc2ccccc2)c(=O)c2c(C)c(C)sc21 | 2% | i | i | 11% | -10% | 10%
CCC(C(=O)NC1CCCCC1)n1c(SCc2cccc(C)c2)nc2ccncc21 (configuration not stated) | 26µM* | ? | i | -14% | ? | -15%
N#Cc1c(N)nc2c(c1-c1cccs1)CCCC2 | -9% | i | i | 3% | -12% | -9%
Cc1cccc(NC(=O)c2cccc(OC(=S)N3CCOCC3)c2)c1 | ? | i | ? | -7% | 15µM* | -15%
COc1ccc(S(=O)(=O)N2CCC(c3nnc(-c4ccccc4C)o3)CC2)c(OC)c1 | 8.2µM* | i | i | · | 6.5µM* | ·
O=C(NC1CCCC1)C(c1ccccn1)N(C(=O)c1csnn1)C1CC1 (configuration not stated) | -21% | i | i | -10% | -28% | -6%
C=CCn1c(-c2ccccc2)c[nH]c1=S | 26µM* | ? | ? | -3% | ? | -2%
Clc1ccc(-n2ncc3c(N4CCCCCC4)ncnc32)cc1 | ? | i | i | 10% | ? | 7%
Cc1ccn2cc(CNC(=O)c3cccc(C(F)(F)F)c3)nc2c1 | 0% | · | · | · | 0% | ·
CC(C)C(NS(C)(=O)=O)c1nnc2n1CCN(Cc1ccc(C#CC(C)(C)O)cc1)CC2 (configuration not stated) | 3% | · | · | · | -24% | ·
CC(NC(=O)c1ccco1)c1nc(-c2ccc(Cl)cc2)no1 (configuration not stated) | ? | i | i | -3% | 21µM* | -23%
COc1ccc(C(=O)CC2(O)C(=O)N(CCc3ccccc3)c3ccc(Br)cc32)cc1OC (configuration not stated) | 16µM* | i | i | · | ? | ·
Cc1ccc(S(=O)(=O)c2cn(C)c3cc(N4CCCCCC4)c(F)cc3c2=O)cc1 | ? | i | i | · | 16µM* | ·
CCOc1c2ccc(C(=O)NCC34CC5CC(CC(C5)C3)C4)cc2nn1CC | 29µM* | i | i | 1% | 16µM* | 1%
COc1ccc(C(=O)NCC(c2cccs2)N2CCc3ccccc32)cc1OC (configuration not stated) | ? | i | i | -30% | 21µM* | -21%
COc1ccc(C2NC(=O)NC(C)=C2C(=O)OCC2CCCCC2)cc1OC (configuration not stated) | -27% | i | i | -13% | ? | 21%
CCOC(=O)c1ccc2c(c1)nc(SCC(=O)N1CCOCC1)n2CC | 12% | i | i | 13% | -20% | 6%
CCC(C(=O)OCC(=O)N1CCN(c2ccc(OC)cc2)CC1)c1ccccc1 (configuration not stated) | ? | i | i | 0% | ? | 10%
Cc1c(Cl)cccc1Nc1nc2ccc(C(=O)c3ccccc3)cc2n2cnnc12 | ? | i | i | · | 23µM* | ·
COc1ccc(S(=O)(=O)NC(=O)C2(C)CCN2C(=O)c2c(C)noc2C)cc1 (configuration not stated) | -1% | i | i | ? | -13% | 1%
O=C(Cn1c(-c2ccccc2)c[n+]2ccsc12)c1ccc(Br)cc1 | 7.3µM* | ? | i | -14% | 3.3µM* | ?
COc1ccc(CN2CC[C@H]3C=CC[C@@H](C(=O)Nc4ccccc4)[C@H]3C2=O)cc1OC | ? | i | ? | · | 10µM*! | ·
Cc1onc(-c2ccccc2)c1C(=O)OCC(=O)Nc1ccc(Cl)cc1 | ? | i | i | -8% | ? | -21%
